From PubChem BioAssay AID1159580 (chemical genetic matrix, 2015)
Out of some 5,500 compounds screened, about 2,000 (36%) were called active. About 18% were inconclusive and are not listed. This is one part of the list. Unmarked numbers belong to inactive results. No stated cut-off is given here; in the data, active means normalized growth mostly below about 0.91 (no sharp cut-off); inconclusive means no clear call, values can overlap the other calls; inactive means mostly above about 0.92.

Test: chemical genetic growth profiling, strain panel (AID 1159580);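 further: tested at 20 µM; growth read once vehicle control cultures reached saturation at 30 °C; 1 = growth at the plate median or of vehicle wells; lower values mean less growth of the strain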
Conditions: growth OD

Compound: Nc1ncnc2c1ncn2C1O[C@H](COP(=O)(O)O)[C@@H](O)[C@H]1O (some centres not stated)
- normalized growth (S. cerevisiae deletion strains, locus YJR075W, strain HOC1, hits give low values): 1.04
- normalized growth (S. cerevisiae deletion strains, locus YKL009W, strain mrt4, hits give low values): 1.02
- normalized growth (S. cerevisiae deletion strains, locus YKL068W, hits give low values): 0.993
- normalized growth (S. cerevisiae deletion strains, locus YKL085W, strain MDH1 (second series), hits give low values): 1
- normalized growth (S. cerevisiae deletion strains, locus YKL085W, strain MDH1, hits give low values): 1
- normalized growth (S. cerevisiae deletion strains, locus YKL160W, strain elf1, hits give low values): 1
- normalized growth (S. cerevisiae deletion strains, locus YKL190W, strain CNB1, hits give low values): 1.01
- normalized growth (S. cerevisiae deletion strains, locus YKR001C, strain vps1, hits give low values): 0.581 (active)
- normalized growth (S. cerevisiae deletion strains, locus YKR026C, strain gcn3, hits give low values): 1
- normalized growth (S. cerevisiae deletion strains, locus YKR091W, strain srl3, hits give low values): 0.995
- normalized growth (S. cerevisiae deletion strains, locus YLL001W, strain dnm1, hits give low values): 1.03
- normalized growth (S. cerevisiae deletion strains, locus YLL026W, hits give low values): 1.01
- normalized growth (S. cerevisiae deletion strains, locus YLL041C, strain sdh2, hits give low values): 0.981
- normalized growth (S. cerevisiae deletion strains, locus YLR027C, strain aat2, hits give low values): 1.02
- normalized growth (S. cerevisiae deletion strains, locus YLR039C, strain RIC1, hits give low values): 1.04
- normalized growth (S. cerevisiae deletion strains, locus YLR058C, strain SHM2, hits give low values): 1.02
- normalized growth (S. cerevisiae deletion strains, locus YLR102C, strain apc9, hits give low values): 0.962
- normalized growth (S. cerevisiae deletion strains, locus YLR113W, strain HOG1, hits give low values): 1
- normalized growth (S. cerevisiae deletion strains, locus YLR221C, strain rsa3, hits give low values): 0.969
- normalized growth (S. cerevisiae deletion strains, locus YLR258W, strain gsy2, hits give low values): 0.987
- normalized growth (S. cerevisiae deletion strains, locus YLR262C, strain YPT6 (second series), hits give low values): 1.03
- normalized growth (S. cerevisiae deletion strains, locus YLR262C, strain YPT6, hits give low values): 1.02
- normalized growth (S. cerevisiae deletion strains, locus YLR268W, strain sec22, hits give low values): 0.627 (active)
- normalized growth (S. cerevisiae deletion strains, locus YLR320W, strain mms22, hits give low values): 0.983
- normalized growth (S. cerevisiae deletion strains, locus YLR330W, strain CHS5, hits give low values): 1.01
- normalized growth (S. cerevisiae deletion strains, locus YLR342W, strain FKS1 (second series), hits give low values): 1.04
- normalized growth (S. cerevisiae deletion strains, locus YLR342W, strain FKS1, hits give low values): 1.02
- normalized growth (S. cerevisiae deletion strains, locus YLR357W, strain rsc2, hits give low values): 1.02
- normalized growth (S. cerevisiae deletion strains, locus YLR370C, strain arc18, hits give low values): 1.01
- normalized growth (S. cerevisiae deletion strains, locus YLR371W, strain rom2, hits give low values): 0.986
- normalized growth (S. cerevisiae deletion strains, locus YLR384C, strain iki3, hits give low values): 1
- normalized growth (S. cerevisiae deletion strains, locus YLR418C, strain cdc73, hits give low values): 0.471 (active)
- normalized growth (S. cerevisiae deletion strains, locus YML016C, strain PPZ1, hits give low values): 1.01
- normalized growth (S. cerevisiae deletion strains, locus YML032C, strain rad52, hits give low values): 0.417 (active)
- normalized growth (S. cerevisiae deletion strains, locus YML120C, strain ndi1, hits give low values): 1.01
- normalized growth (S. cerevisiae deletion strains, locus YML124C, strain tub3, hits give low values): 0.829 (active)
- normalized growth (S. cerevisiae deletion strains, locus YMR058W, strain fet3, hits give low values): 1.01
- normalized growth (S. cerevisiae deletion strains, locus YMR078C, strain ctf18, hits give low values): 0.838 (active)
- normalized growth (S. cerevisiae deletion strains, locus YMR125W, strain sto1, hits give low values): 0.987
- normalized growth (S. cerevisiae deletion strains, locus YMR129W, hits give low values): 0.994
- normalized growth (S. cerevisiae deletion strains, locus YMR205C, strain PFK2, hits give low values): 1.02
- normalized growth (S. cerevisiae deletion strains, locus YMR223W, strain ubp8, hits give low values): 0.81 (active)
- normalized growth (S. cerevisiae deletion strains, locus YMR231W, strain pep5, hits give low values): 0.999
- normalized growth (S. cerevisiae deletion strains, locus YMR263W, strain SAP30, hits give low values): 1.01
- normalized growth (S. cerevisiae deletion strains, locus YMR307W, strain GAS1, hits give low values): 0.974
- normalized growth (S. cerevisiae deletion strains, locus YNL067W, strain RPL9B, hits give low values): 1.02
- normalized growth (S. cerevisiae deletion strains, locus YNL071W, strain lat1, hits give low values): 0.998
- normalized growth (S. cerevisiae deletion strains, locus YNL128W, strain TEP1, hits give low values): 1.02
- normalized growth (S. cerevisiae deletion strains, locus YNL153C, strain GIM3, hits give low values): 1.01
- normalized growth (S. cerevisiae deletion strains, locus YNL183C, strain NPR1, hits give low values): 0.97
- normalized growth (S. cerevisiae deletion strains, locus YNL209W, strain ssb2, hits give low values): 0.998
- normalized growth (S. cerevisiae deletion strains, locus YNL233W, strain BNI4, hits give low values): 1.01
- normalized growth (S. cerevisiae deletion strains, locus YNL248C, strain rpa49, hits give low values): 0.977
- normalized growth (S. cerevisiae deletion strains, locus YNL250W, strain rad50, hits give low values): 1
- normalized growth (S. cerevisiae deletion strains, locus YNL271C, strain bni1, hits give low values): 0.895 (active)
- normalized growth (S. cerevisiae deletion strains, locus YNL298W, strain CLA4, hits give low values): 0.918
- normalized growth (S. cerevisiae deletion strains, locus YNL307C, strain MCK1, hits give low values): 0.847 (active)
- normalized growth (S. cerevisiae deletion strains, locus YNL322C, strain KRE1 (second series), hits give low values): 0.991
- normalized growth (S. cerevisiae deletion strains, locus YNL322C, strain KRE1, hits give low values): 1.01
- normalized growth (S. cerevisiae deletion strains, locus YNR049C, strain mso1, hits give low values): 0.994
- normalized growth (S. cerevisiae deletion strains, locus YNR052C, strain pop2, hits give low values): 0.476 (active)
- normalized growth (S. cerevisiae deletion strains, locus YOL006C, strain TOP1, hits give low values): 1.04
- normalized growth (S. cerevisiae deletion strains, locus YOL012C, strain htz1): 0.221
- normalized growth (S. cerevisiae deletion strains, locus YOL147C, strain pex11, hits give low values): 0.516 (active)
- normalized growth (S. cerevisiae deletion strains, locus YOR001W, strain rrp6, hits give low values): 1.02
- normalized growth (S. cerevisiae deletion strains, locus YOR061W, strain CKA2, hits give low values): 1.01
- normalized growth (S. cerevisiae deletion strains, locus YOR069W, strain VPS5, hits give low values): 1.01
- normalized growth (S. cerevisiae deletion strains, locus YOR070C, strain gyp1, hits give low values): 0.995
- normalized growth (S. cerevisiae deletion strains, locus YOR080W, strain dia2, hits give low values): 1
- normalized growth (S. cerevisiae deletion strains, locus YOR083W, strain WHI5, hits give low values): 0.988
- normalized growth (S. cerevisiae deletion strains, locus YOR106W, strain vam3, hits give low values): 1.03
- normalized growth (S. cerevisiae deletion strains, locus YOR136W, strain idh2, hits give low values): 0.953
- normalized growth (S. cerevisiae deletion strains, locus YOR144C, strain elg1, hits give low values): 0.645 (active)
- normalized growth (S. cerevisiae deletion strains, locus YOR184W, strain ser1, hits give low values): 0.636 (active)
- normalized growth (S. cerevisiae deletion strains, locus YOR231W, strain MKK1, hits give low values): 1.01
- normalized growth (S. cerevisiae deletion strains, locus YOR265W, strain rbl2, hits give low values): 1
- normalized growth (S. cerevisiae deletion strains, locus YOR270C, strain vph1, hits give low values): 0.996
- normalized growth (S. cerevisiae deletion strains, locus YOR290C, strain snf2, hits give low values): 0.972
- normalized growth (S. cerevisiae deletion strains, locus YOR316C, strain cot1, hits give low values): 0.969
- normalized growth (S. cerevisiae deletion strains, locus YPL051W, strain arl3, hits give low values): 1.01
- normalized growth (S. cerevisiae deletion strains, locus YPL055C, strain LGE1, hits give low values): 1.07
- normalized growth (S. cerevisiae deletion strains, locus YPL078C, strain atp4, hits give low values): 1.03
- normalized growth (S. cerevisiae deletion strains, locus YPL106C, strain sse1, hits give low values): 0.997
- normalized growth (S. cerevisiae deletion strains, locus YPL240C, strain hsp82, hits give low values): 0.998
- normalized growth (S. cerevisiae deletion strains, locus YPL241C, strain CIN2, hits give low values): 1.01
- normalized growth (S. cerevisiae deletion strains, locus YPL256C, strain CLN2, hits give low values): 0.995
- normalized growth (S. cerevisiae deletion strains, locus YPR119W, strain clb2, hits give low values): 0.935
- normalized growth (S. cerevisiae deletion strains, locus YPR141C, strain kar3, hits give low values): 0.995
- normalized growth (S. cerevisiae deletion strains, locus YPR163C, strain tif3, hits give low values): 0.725 (active)
- normalized growth (S. cerevisiae deletion strains, locus YPR167C, strain met16, hits give low values): 0.858 (active)
- normalized growth (S. cerevisiae deletion strains, strain wtn01, hits give low values): 0.866 (active)
- normalized growth (S. cerevisiae strains, strain wild type, hits give low values): 1.02
